Reference: PubChem BioAssay (NCI)
The panel holds about 83,000 compounds, 20% with a hit somewhere; the sample as a whole holds those more often.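 Negative percent growth values reflect cell death: -40 means 40% of the cells present at the start died, and -100 means all died.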 Calls of active or inactive are those of the source. The calls were made as follows: active = growth percent below 10; inactive = the rest.

Key:
Experiment in all cases: NCI-60 one-dose screen, 48 h (100 = growth as untreated, 0 = no growth, -100 = all killed)
Settings in all cases: 10 µM
NCI-H322M lung = tested on: NCI-H322M lung
HOP-92 NSCLC = tested on: HOP-92 NSCLC
M14 melanoma = tested on: M14 melanoma
UO-31 renal = tested on: UO-31 renal
CCRF-CEM leukemia = tested on: CCRF-CEM leukemia
BT-549 breast = tested on: BT-549 breast
MDA-MB-435 melanoma = tested on: MDA-MB-435 melanoma
SW-620 colon = tested on: SW-620 colon
HCT-116 colon = tested on: HCT-116 colon
HCC-2998 colon = tested on: HCC-2998 colon
KM12 colon = tested on: KM12 colon
RXF 393 renal = tested on: RXF 393 renal
SK-MEL-5 melanoma = tested on: SK-MEL-5 melanoma
OVCAR-4 ovarian = tested on: OVCAR-4 ovarian
T-47D breast = tested on: T-47D breast
NCI-H522 lung = tested on: NCI-H522 lung
EKVX NSCLC = tested on: EKVX NSCLC
MCF7 breast = tested on: MCF7 breast

Measured: growth

COc1cccc(O)c1/C=C1\SCc2cc3c(OC)cccc3[o+]c21
inactive: NCI-H322M lung 103% | HOP-92 NSCLC 154% | M14 melanoma 106% | UO-31 renal 65.5% | CCRF-CEM leukemia 101% | BT-549 breast 111% | MDA-MB-435 melanoma 132% | SW-620 colon 115% | HCT-116 colon 107% | HCC-2998 colon 114% | KM12 colon 110%

COc1cc(C2CC(c3ccccc3)=Nc3c(N)nc(N)nc3N2)ccc1Oc1nc(NCCO)nc(N2CCOCC2)n1 (stereo not given)
inactive: HOP-92 NSCLC 86.3% | RXF 393 renal 95.7% | M14 melanoma 104% | SK-MEL-5 melanoma 98.7% | UO-31 renal 94.2% | CCRF-CEM leukemia 92.4% | OVCAR-4 ovarian 105% | T-47D breast 90% | BT-549 breast 92.6% | MDA-MB-435 melanoma 102% | SW-620 colon 107% | HCT-116 colon 105% | HCC-2998 colon 115% | KM12 colon 102%

O=C(CC(=O)Nc1ccc(Oc2ncnc3scc(Nc4n[nH]c(=S)s4)c23)cc1)Nc1ccc(Cl)cc1
inactive: NCI-H322M lung 94.5% | NCI-H522 lung 55.2% | RXF 393 renal 94.8% | M14 melanoma 108% | SK-MEL-5 melanoma 89% | EKVX NSCLC 75.6% | UO-31 renal 47% | CCRF-CEM leukemia 58.1% | OVCAR-4 ovarian 90.2% | T-47D breast 55.1% | BT-549 breast 80.2% | MDA-MB-435 melanoma 83.2% | SW-620 colon 93.5% | MCF7 breast 11.7% | HCT-116 colon 92.5% | HCC-2998 colon 99.8%

O=C(CN1CCN(c2ncnc3c2cnn3-c2ccccc2)CC1)Nc1ccc(Cl)cc1
inactive: NCI-H322M lung 78.9% | HOP-92 NSCLC 69.8% | RXF 393 renal 74.4% | M14 melanoma 59.4% | CCRF-CEM leukemia 51.9% | T-47D breast 26.7% | BT-549 breast 39.1% | MDA-MB-435 melanoma 47% | SW-620 colon 78.4% | HCT-116 colon 51.8% | HCC-2998 colon 55.8% | KM12 colon 53.1%
active: NCI-H522 lung -83.1% | SK-MEL-5 melanoma 0.35%
